# Source: PubChem BioAssay
# Inconclusive results are not listed. The list shows a part of the results. Activity calls are given as the source filed them. Cut-off read from the data, not from the text of the source, unless noted: active = binding response below about 72% or above about 130%; inactive = in between.
# What was measured:
# [1] = molecular target: Regulator of G-protein signaling 16 (Homo sapiens) (UniProt O15492); assay: modulators of RGS–Galpha-o binding, primary screen, biochemical, multiplexed beads, flow cytometry, RGS4/7/8/16/19 (AID 1504); settings: multiplexed bead flow cytometry, measured here: RGS16 interaction, at 10 µM;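 note: fluorescently labeled Galpha-o bound to GDP with aluminium fluoride binding biotinylated RGS beads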
# [2] = molecular target: Regulator of G-protein signaling 19 (Homo sapiens) (UniProt P49795); assay: as above; settings: multiplexed bead flow cytometry, measured here: RGS19 interaction, at 10 µM
# [3] = molecular target: Regulator of G-protein signaling 7 (Homo sapiens) (UniProt P49802); assay: as above; settings: multiplexed bead flow cytometry, measured here: RGS7 interaction, at 10 µM
# [4] = molecular target: Regulator of G-protein signaling 8 (Homo sapiens) (UniProt P57771); assay: as above; settings: multiplexed bead flow cytometry, measured here: RGS8 interaction, at 10 µM
# [5] = disruption of biotin probe capture by avidin, counter-screen for RGS protein interaction modulators, biochemical, flow cytometry, bead-based (AID 1783;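 active = inhibition above 50%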;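 note: median green fluorescence of gated singlet beads compared with DMSO control wells; 0% = DMSO wells and 100% = complete loss of bead fluorescence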); settings: streptavidin beads, fluorescein-biotin binding; at 10 µM, stronger effect = higher value
# [6] = molecular target: Guanine nucleotide-binding protein G(o) subunit alpha (Homo sapiens) (UniProt P09471); assay: RGS8-Galphao binding modulators, confirmation, biochemical, multiplexed bead flow cytometry, single concentration (AID 1836); settings: bead-based flow cytometry RGS8-Galphao binding, fluorescence; at 10 µM; actives lie on both sides;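 note: Galphao activated as GDP AlF4 complex before binding bead RGS8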
# Chain of Guanine nucleotide-binding protein G(o) subunit alpha (Homo sapiens) (P09471 whole entry, looked up): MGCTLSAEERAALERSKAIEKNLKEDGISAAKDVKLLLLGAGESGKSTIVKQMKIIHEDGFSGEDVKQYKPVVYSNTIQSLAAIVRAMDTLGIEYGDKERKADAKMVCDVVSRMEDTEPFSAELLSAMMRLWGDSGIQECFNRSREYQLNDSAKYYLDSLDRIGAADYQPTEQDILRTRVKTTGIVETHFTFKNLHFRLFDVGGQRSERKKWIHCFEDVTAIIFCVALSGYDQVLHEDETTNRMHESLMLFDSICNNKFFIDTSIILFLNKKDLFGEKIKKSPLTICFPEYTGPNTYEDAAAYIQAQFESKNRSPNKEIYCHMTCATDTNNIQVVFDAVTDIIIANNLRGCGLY
# [7] = molecular target: Guanine nucleotide-binding protein G(o) subunit alpha (Homo sapiens) (UniProt P09471); assay: RGS7-Galphao binding modulators, confirmation, biochemical, multiplexed bead flow cytometry, single concentration (AID 1837; in the data active = response below about 75% or above about 130%; inactive = in between;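 note: fluorescent Galphao activated with GDP and aluminum fluoride binding bead-coupled RGS7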); settings: bead-based flow cytometry RGS7-Galphao binding; at 10 µM; actives lie on both sides
# [8] = molecular target: Regulator of G-protein signaling 16 (Homo sapiens) + Guanine nucleotide-binding protein G(o) subunit alpha (Homo sapiens) (UniProt O15492+P09471); assay: modulators of RGS16-Galphao protein binding, confirmation, biochemical, single concentration, multiplexed bead flow cytometry (AID 1838; in the data active = response below about 74% or above about 130%; inactive = in between;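 note: Galphao activated as the GDP aluminium fluoride complex binding bead-coupled RGS16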); settings: bead-based flow cytometry, at 10 µM, actives lie on both sides
# Chain of Regulator of G-protein signaling 16 (Homo sapiens) + Guanine nucleotide-binding protein G(o) subunit alpha (Homo sapiens) (O15492 whole entry, looked up): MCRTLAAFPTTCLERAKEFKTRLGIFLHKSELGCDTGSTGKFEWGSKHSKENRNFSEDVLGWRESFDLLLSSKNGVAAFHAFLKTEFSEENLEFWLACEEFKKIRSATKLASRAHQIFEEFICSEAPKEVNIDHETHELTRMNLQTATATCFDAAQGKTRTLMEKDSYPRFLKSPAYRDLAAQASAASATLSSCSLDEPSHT
# Chain of Regulator of G-protein signaling 16 (Homo sapiens) + Guanine nucleotide-binding protein G(o) subunit alpha (Homo sapiens) (P09471 whole entry, looked up): as the sequence (P09471 whole entry, looked up) above
# [9] = molecular target: Guanine nucleotide-binding protein G(o) subunit alpha (Homo sapiens) (UniProt P09471); assay: modulators of RGS4-Galphao protein binding, confirmation, biochemical, single concentration, multiplexed bead flow cytometry (AID 1840; in the data active = binding response below about 74% or above about 130%; inactive = in between); settings: at 10 µM, actives lie on both sides
# [10] = molecular target: Guanine nucleotide-binding protein G(o) subunit alpha (Homo sapiens) + Regulator of G-protein signaling 19 (Homo sapiens) (UniProt P09471+P49795); assay: regulators of RGS19-Galphao binding, confirmation, biochemical, single point, multiplexed bead flow cytometry (AID 1841; in the data active = response below about 50% or above about 160%; inactive = in between;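 note: 100% = no compound control and 0% = blank background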); settings: bead-based flow cytometry RGS19-Galphao binding; at 10 µM; actives lie on both sides
# Chain of Guanine nucleotide-binding protein G(o) subunit alpha (Homo sapiens) + Regulator of G-protein signaling 19 (Homo sapiens) (P09471 whole entry, looked up): as above
# Chain of Guanine nucleotide-binding protein G(o) subunit alpha (Homo sapiens) + Regulator of G-protein signaling 19 (Homo sapiens) (P49795 whole entry, looked up): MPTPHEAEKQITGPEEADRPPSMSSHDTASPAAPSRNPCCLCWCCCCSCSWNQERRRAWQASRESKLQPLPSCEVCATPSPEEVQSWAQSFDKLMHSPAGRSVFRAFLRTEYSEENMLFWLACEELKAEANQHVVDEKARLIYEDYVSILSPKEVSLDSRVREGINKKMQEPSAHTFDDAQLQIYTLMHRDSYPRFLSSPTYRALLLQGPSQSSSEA
# [11] = yeast TOR pathway RPL19A-GFP modulators, primary screen, cell-based, S. cerevisiae, multiplex flow cytometry (AID 1862; in the data active = percent of DMSO control GFP below about 86%;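 note: lower values mimic rapamycin by blocking the RPL19A rise seen in DMSO cells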); settings: S. cerevisiae RPL19A-GFP strain, flow cytometry fluorescence, 3 h; at 10 µM; stronger effect = lower value
# [12] = modulators of MEP2-GFP levels in yeast, primary screen, S. cerevisiae, multiplex flow cytometry (AID 1867;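 active = GFP response, as percent of the DMSO control, above the screen-wide mean plus 3 SD, about 139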;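 note: median GFP channel fluorescence of barcode-gated MEP2-GFP cells measured by flow cytometry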); settings: S. cerevisiae MEP2-GFP strain, 3 h, at 10 µM, stronger effect = higher value, 100% means same as DMSO wells
# [13] = modulators of CIT2-GFP expression in yeast, primary screen, S. cerevisiae, GFP fusion, multiplex flow cytometry (AID 1870;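 active = percent response above a set limit, the screen-wide mean plus 3 SD, cut at about 130% in these data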;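 note: barcoded CIT2-GFP strain pooled with four other GFP strains with rapamycin as positive control; median GFP fluorescence per well over plate mean of DMSO wells so 100% = DMSO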); settings: 3 h, at 10 µM, stronger effect = higher value
# [14] = modulators of LAP4-GFP expression in yeast, primary screen, S. cerevisiae, multiplex flow cytometry (AID 1873;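 active = GFP signal, as percent of the solvent control, above the screen mean plus 3 SD, about 149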); settings: 3 h, at 10 µM, stronger effect = higher value
# [15] = modulators of AGP1-GFP expression in yeast TOR pathway, primary screen, cell-based, multiplex flow cytometry, S. cerevisiae (AID 1887;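 active = GFP signal above the screen-wide mean plus 3 SD, that is over about 124.5% of the solvent control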;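 note: AGP1-GFP fusion strain of S. cerevisiae within a five-strain barcoded multiplex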); settings: 3 h, at 10 µM, stronger effect = higher value
# [16] = RPL19A-GFP modulators, yeast TOR pathway, confirmation, cell-based, S. cerevisiae, flow cytometry, cherry picks, mother/daughter gates (AID 2270;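 active = GFP response below 50% of the DMSO control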); settings: S. cerevisiae RPL19A-GFP strain, 3 h, at 10 µM, stronger effect = lower value, 100 = same GFP as DMSO wells
# [17] = LAP4-GFP expression modulators in yeast, confirmation, cell-based, cherry picks, flow cytometry, mother/daughter gates (AID 2271;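 active = GFP response above 150% of the DMSO control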;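 note: ratio of sample to DMSO plate mean so 100% equals DMSO level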); settings: S. cerevisiae LAP4-GFP strain, 3 h, at 10 µM, stronger effect = higher value, 100 means same as DMSO control
# [18] = modulators of MEP2-GFP levels in yeast, confirmation, S. cerevisiae, flow cytometry GFP, cherry picks (AID 2272;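 active = GFP response above 150% of the DMSO control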;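 note: ratio of well signal to plate DMSO mean so 100% equals DMSO level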); settings: S. cerevisiae MEP2-GFP strain, 3 h, at 10 µM, stronger effect = higher value
# [19] = AGP1-GFP expression modulators, hit retest, confirmation, cell-based, flow cytometry, S. cerevisiae, cherry picks (AID 2273;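 active = GFP response above 150% of the DMSO level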;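 note: median GFP channel fluorescence over the whole cell population gate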); settings: S. cerevisiae AGP1-GFP strain, 3 h, at 10 µM
# [20] = modulators of CIT2-GFP expression in yeast, confirmation, S. cerevisiae, GFP fusion, cherry picks, mother/daughter gates (AID 2274;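 active = GFP response above 150% of the DMSO level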); settings: S. cerevisiae CIT2-GFP strain, flow cytometry, 3 h, at 10 µM, stronger effect = higher value
# [21] = inhibitors of CD8+ T cell-vesicle binding, pilot screen, LFA-1/ICAM-1 modulator project, MLPCN validation set, flow cytometry (AID 2523;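 active = response below a set limit, under 55% cells CD8-positive and vesicle-bound, and CD8 cells' 90th-percentile brightness under 279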;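 for vesicle binding response: mean PE anti-B7-1 fluorescence of CD8+ cells relative to row control; 100% = QL9-loaded vesicles with DMSO vehicle in the same plate row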); settings: 2C mouse CD8+ T cells, at 7 µM, stronger effect = lower value; double positive events: measured here: CD8+/vesicle+ event percentage
# [22] = molecular target: Integrin beta-1 (Homo sapiens) + Integrin alpha-4 (Homo sapiens) (UniProt P13612+P05556); assay: inhibition of HUTS-21 binding to VLA-4, pilot screen, VLA-4 allosteric modulator project, U937 cells, HUTS-21 mAb, flow cytometry, validation set (AID 2674;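 active = inhibition above 50%, about 3 SD of the validation set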;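 note: antibody binding induced by the VLA-4 ligand LDV present at three times its Kd; 0% = LDV ligand with antibody and no compound and 100% = antibody without LDV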); settings: HUTS-21 LIBS mAb binding, at 6.7 µM, stronger effect = higher value, binding induced by LDV ligand
# [23] = superoxide lowering in aged yeast cells, pilot screen, validation compound set (AID 2706;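 active = superoxide response below 65% of plate, a cut near 3 SD across the whole screen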;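 note: yeast exposed to compound for one week at 30 degrees C before staining; 100% = mean of all compound wells on the same plate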); settings: S. cerevisiae aging, superoxide DHE fluorescence; at 10 µM; stronger effect = lower value
# [24] = molecular target: Beta-adrenergic receptor kinase 1 (Homo sapiens) (UniProt P25098); assay: GRK2 binders displacing RNA aptamer, biochemical, validation, human GRK2, bead flow cytometry (AID 488806;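 active = aptamer binding inhibition above 30%, about 3 SD of noise from non-fluorescent compounds; inactive = inhibition at or below 30%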); settings: bead-bound GRK2, FAM-aptamer displacement, at 10 µM, stronger effect = higher value
# Chain of Beta-adrenergic receptor kinase 1 (Homo sapiens) (P25098 whole entry, looked up): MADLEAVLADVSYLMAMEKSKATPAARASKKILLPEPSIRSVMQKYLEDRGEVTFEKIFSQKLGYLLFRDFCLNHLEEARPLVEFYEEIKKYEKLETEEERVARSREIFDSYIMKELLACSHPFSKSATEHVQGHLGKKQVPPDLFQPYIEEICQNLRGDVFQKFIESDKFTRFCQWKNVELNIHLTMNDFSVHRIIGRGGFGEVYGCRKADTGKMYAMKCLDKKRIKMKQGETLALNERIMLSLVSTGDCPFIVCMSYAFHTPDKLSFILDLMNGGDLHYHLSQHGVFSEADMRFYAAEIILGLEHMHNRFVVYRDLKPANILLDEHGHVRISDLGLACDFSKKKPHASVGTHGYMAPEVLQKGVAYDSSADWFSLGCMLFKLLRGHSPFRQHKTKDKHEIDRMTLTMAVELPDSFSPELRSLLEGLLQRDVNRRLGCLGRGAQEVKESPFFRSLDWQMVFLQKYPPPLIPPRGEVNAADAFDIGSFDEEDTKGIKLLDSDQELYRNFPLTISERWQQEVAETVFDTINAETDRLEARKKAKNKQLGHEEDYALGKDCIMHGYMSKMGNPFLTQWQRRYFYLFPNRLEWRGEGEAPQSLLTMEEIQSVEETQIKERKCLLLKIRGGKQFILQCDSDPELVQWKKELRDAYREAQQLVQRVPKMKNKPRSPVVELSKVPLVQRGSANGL
# [25] = molecular target: Beta-2 adrenergic receptor (Homo sapiens) (UniProt P07550); assay: beta2AR agonists driving receptor internalization, pilot screen, cell-based, FAP fluorogen, flow cytometry, validation set (AID 504459;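 active = percent response above 42, roughly 3 SD of non-fluorescent test compounds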;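 note: agonist-driven loss of surface beta2AR via internalization measured by FAP dye flow cytometry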); settings: Am2.2-beta2AR cells, FAP surface receptor flow cytometry; at 10 µM; stronger effect = higher value
# Chain of Beta-2 adrenergic receptor (Homo sapiens) (P07550 whole entry, looked up): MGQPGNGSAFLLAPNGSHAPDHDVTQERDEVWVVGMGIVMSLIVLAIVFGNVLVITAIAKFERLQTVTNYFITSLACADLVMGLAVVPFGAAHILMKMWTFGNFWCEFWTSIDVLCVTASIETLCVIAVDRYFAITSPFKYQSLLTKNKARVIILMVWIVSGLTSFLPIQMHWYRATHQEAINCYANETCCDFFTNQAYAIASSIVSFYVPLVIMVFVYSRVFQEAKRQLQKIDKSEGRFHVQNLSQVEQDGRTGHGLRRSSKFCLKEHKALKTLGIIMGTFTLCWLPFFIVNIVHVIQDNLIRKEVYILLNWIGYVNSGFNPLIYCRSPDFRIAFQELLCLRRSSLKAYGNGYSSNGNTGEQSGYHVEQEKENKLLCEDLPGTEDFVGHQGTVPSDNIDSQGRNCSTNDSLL
# [26] = molecular target: AP-2 complex subunit beta (Homo sapiens) (UniProt P63010); assay: inhibitors of arrestin peptide binding to AP2, pilot screen, biochemical, validation set, GST-AP2 beads, flow cytometry (AID 504541;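 active = inhibition above 54%, about 3 SD of non-fluorescent compounds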;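 note: AP2 carries R879A mutation and is captured from E. coli lysate; bead-bound FITC arrestin peptide fluorescence measuring arrestin peptide binding to AP2; 0% = DMSO wells and 100% = excess unlabeled arrestin peptide control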); settings: FITC arrestin peptide, at 10 µM, stronger effect = higher value, AP2 beta2 appendage fragment, R879A mutant
# Chain of AP-2 complex subunit beta (Homo sapiens) (P63010 whole entry, looked up, the tested form may be a part, one chain of several): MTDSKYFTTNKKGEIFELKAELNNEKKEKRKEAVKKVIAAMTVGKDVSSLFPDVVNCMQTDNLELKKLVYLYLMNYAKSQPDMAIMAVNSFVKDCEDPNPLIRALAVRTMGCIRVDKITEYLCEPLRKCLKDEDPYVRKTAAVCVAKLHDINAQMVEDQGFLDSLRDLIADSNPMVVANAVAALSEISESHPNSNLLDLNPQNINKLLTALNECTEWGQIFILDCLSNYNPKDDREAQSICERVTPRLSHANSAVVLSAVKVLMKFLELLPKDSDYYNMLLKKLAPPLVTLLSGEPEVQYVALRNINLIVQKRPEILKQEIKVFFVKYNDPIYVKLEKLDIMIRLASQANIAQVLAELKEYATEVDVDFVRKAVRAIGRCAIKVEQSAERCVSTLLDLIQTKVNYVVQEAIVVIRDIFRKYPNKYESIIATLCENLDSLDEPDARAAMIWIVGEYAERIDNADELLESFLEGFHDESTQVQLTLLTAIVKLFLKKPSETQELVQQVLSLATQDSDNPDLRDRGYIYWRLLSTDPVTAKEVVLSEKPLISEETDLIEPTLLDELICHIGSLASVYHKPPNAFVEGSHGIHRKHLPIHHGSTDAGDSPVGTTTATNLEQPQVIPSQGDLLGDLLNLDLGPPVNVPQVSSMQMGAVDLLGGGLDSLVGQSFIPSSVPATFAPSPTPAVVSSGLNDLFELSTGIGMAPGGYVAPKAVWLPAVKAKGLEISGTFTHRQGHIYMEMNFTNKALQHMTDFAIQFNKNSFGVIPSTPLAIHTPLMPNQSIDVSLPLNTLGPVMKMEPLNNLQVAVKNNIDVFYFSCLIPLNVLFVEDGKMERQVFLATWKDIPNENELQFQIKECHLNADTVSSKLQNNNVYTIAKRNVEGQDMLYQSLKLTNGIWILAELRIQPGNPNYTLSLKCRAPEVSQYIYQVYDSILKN
# [27] = yeast V-ATPase proton transport modulators, S. cerevisiae, pHLuorin, HTS validation (AID 504600; in the data active = response above about 15%;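 note: plate controls were DMSO for no effect and reference compound for full effect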); settings: S. cerevisiae pHLuorin cytosolic pH, at 10 µM, stronger effect = higher value
# [28] = test system: anti-desmoglein-3 scFv antibody binding to human DSG3; assay: inhibitors of anti-DSG3 scFv binding to DSG3, pilot screen, biochemical, validation compound set, bead-based, flow cytometry (AID 588368;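 active = binding below the plate cutoff, the plate median minus 3 SD, with a reading above zero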;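 note: signal is the median channel fluorescence of bead-bound GFP antibody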); settings: Protein G beads, DSG3-Fc, scFv-GFP binding, at 10 µM, stronger effect = lower value
# [29] = inhibitors of fungal efflux pumps CDR1, CDR2, MDR1, pilot screen, validation compound set, multiplex, phenotypic (AID 588506;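 active = efflux inhibition above 0.42, the validation set average plus 4 SD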;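 note: Nile Red retained in cells so higher fluorescence means more efflux inhibition; 0 = negative control wells and 1 = enniatin B 25 µM full block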); settings: S. cerevisiae pump-expressing triplex, Nile Red efflux flow cytometry; at 10 µM; stronger effect = higher value; the pumps come from Candida albicans
# [30] = molecular target: ATP-binding cassette sub-family B member 6 (Homo sapiens) (UniProt Q9NP58); assay: ABCB6 transporter inhibitors, pilot screen, K562-ABCB6 cells, flow cytometry, validation set (AID 588550;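 active = inhibition above the screen-wide mean plus 3 SD, about 51%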;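 note: 0% = DMSO wells and 100% = benzethonium chloride 70 µM positive control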); settings: K562-ABCB6 porphyrin accumulation, 1 h, at 10 µM, stronger effect = higher value
# Chain of ATP-binding cassette sub-family B member 6 (Homo sapiens) (Q9NP58 whole entry, looked up): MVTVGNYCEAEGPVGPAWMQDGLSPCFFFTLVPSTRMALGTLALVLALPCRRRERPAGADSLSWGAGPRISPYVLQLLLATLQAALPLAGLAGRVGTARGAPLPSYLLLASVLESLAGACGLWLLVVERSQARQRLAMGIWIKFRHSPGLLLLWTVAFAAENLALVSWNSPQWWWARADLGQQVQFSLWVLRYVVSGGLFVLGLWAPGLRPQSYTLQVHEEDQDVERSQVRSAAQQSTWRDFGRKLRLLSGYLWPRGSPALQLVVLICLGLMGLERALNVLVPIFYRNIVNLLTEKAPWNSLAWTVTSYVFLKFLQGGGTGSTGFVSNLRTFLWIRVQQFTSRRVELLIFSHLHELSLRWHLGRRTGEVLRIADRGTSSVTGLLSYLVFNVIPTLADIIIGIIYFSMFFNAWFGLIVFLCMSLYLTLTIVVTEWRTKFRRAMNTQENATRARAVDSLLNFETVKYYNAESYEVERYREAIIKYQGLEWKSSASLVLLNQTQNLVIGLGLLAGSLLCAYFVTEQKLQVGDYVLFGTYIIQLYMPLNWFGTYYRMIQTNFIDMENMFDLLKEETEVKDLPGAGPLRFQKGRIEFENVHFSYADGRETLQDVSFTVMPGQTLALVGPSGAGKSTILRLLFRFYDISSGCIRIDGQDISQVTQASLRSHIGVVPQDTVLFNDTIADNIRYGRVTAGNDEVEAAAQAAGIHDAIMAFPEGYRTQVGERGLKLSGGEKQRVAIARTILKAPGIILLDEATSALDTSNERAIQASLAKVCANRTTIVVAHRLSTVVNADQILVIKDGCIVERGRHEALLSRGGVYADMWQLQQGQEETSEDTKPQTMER
# [31] = promoters of myeloid differentiation in arrested cells, primary screen, cell-based, GFP/MAC1 double positive, flow cytometry, validation set (AID 588685;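 active = differentiation response of at least 50%, scaled between solvent and reference control, from cells with both markers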;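 note: compound exposure lasts four days before antibody staining and flow analysis; 0% = DMSO wells and 100% = 5 µM fulvestrant positive control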); settings: ER-HoxA9 marrow cells, stronger effect = higher value, normalized: vehicle 0, fulvestrant 100
# [32] = measured here: daughter cell gate
# [33] = measured here: mother cell gate
smiles,measurement,setting,value
COc1cc(C2/C(=C(\O)c3ccc4c(c3)CC(C)O4)C(=O)C(=O)N2Cc2ccco2)ccc1O (centres undefined),RGS16–Galpha-o binding response,[1],-10.7%
same,RGS19–Galpha-o binding response,[2],178%
same,RGS7–Galpha-o binding response,[3],17.7%
same,RGS8–Galpha-o binding response,[4],12.8%
same,inhibition,[5],1.5% (inactive)
same,binding response (% of control),[6],106% (inactive)
same,response (percent of control binding),[7],110% (inactive)
same,response (% of control binding),[8],109% (inactive)
same,binding response (% of control),[9],106% (inactive)
same,response (percent of control binding),[10],106% (inactive)
Cc1cc(=O)n2[nH]c(-c3sccc3-n3c(C)ccc3C)cc2n1,RGS16–Galpha-o binding response,[1],44.4%
same,RGS19–Galpha-o binding response,[2],5890%
same,RGS7–Galpha-o binding response,[3],-34.3%
same,RGS8–Galpha-o binding response,[4],61.1%
same,inhibition,[5],-1.8% (inactive)
same,binding response (% of control),[6],103% (inactive)
same,response (percent of control binding),[7],86.4% (inactive)
same,response (% of control binding),[8],95.8% (inactive)
same,binding response (% of control),[9],89.2% (inactive)
same,response (percent of control binding),[10],80.1% (inactive)
O=C(Nc1ccccc1)OCc1cc(-c2ccc(Cl)cc2)on1,inhibition,[5],2.5% (inactive)
same,binding response (% of control),[6],107% (inactive)
same,response (percent of control binding),[7],88.4% (inactive)
same,response (% of control binding),[8],107% (inactive)
same,binding response (% of control),[9],93.7% (inactive)
same,response (percent of control binding),[10],55.4% (inactive)
O=C1ON=C(c2ccc(Cl)cc2)/C1=C/c1ccc(O)cc1,percent of DMSO control GFP,[11],108% (inactive)
same,GFP response vs DMSO,[12],95.2% (inactive)
same,percent response of DMSO control,[13],112% (inactive)
same,GFP response vs DMSO,[14],98.2% (inactive)
same,"GFP response, % of DMSO",[15],87.4% (inactive)
same,GFP response vs DMSO,[16],101% (inactive)
same,GFP response vs DMSO,[16]; [32],105%
same,GFP response vs DMSO,[16]; [33],96.8%
same,GFP response relative to DMSO,[17],90.2% (inactive)
same,GFP response relative to DMSO,[17]; measured here: daughter cell gate response,95.6%
same,GFP response relative to DMSO,[17]; measured here: mother cell gate response,89%
same,GFP response vs DMSO,[18],100% (inactive)
same,"GFP response, % of DMSO",[19],95.4% (inactive)
same,"GFP response, % of DMSO",[20],111% (inactive)
same,"GFP response, % of DMSO",[20]; [32],114%
same,"GFP response, % of DMSO",[20]; [33],104%
same,double positive events,[21],60.6%
same,vesicle binding response,[21],94.3% (inactive)
same,inhibition,[22],14.6% (inactive)
same,superoxide response (% of plate),[23],93.4% (inactive)
same,aptamer binding inhibition,[24],4% (inactive)
same,response,[25],33.5% (inactive)
same,inhibition,[26],-8.88% (inactive)
same,response,[27],-1.63% (inactive)
same,binding (% of control),[28],101% (inactive)
same,efflux inhibition (fraction of control),[29],-0.06 (inactive)
same,inhibition,[30],2% (inactive)
same,differentiation response,[31],-8.8% (inactive)
